# From PubChem BioAssay
# “And” between values parts separate entries of the source, which are not always exact repeats. Identical values can stand only once. Records with an inconclusive call do not appear. The source made the active and inactive calls. Unless noted, no cut-off is given here; in the data, nearly all actives have AC50 up to about 26 µM.
# Tests used:
# [1] = viability loss in pontine glioma line – cell-based, SU-DIPG-XVII, MIPE5.0, CellTiter-Glo, qHTS, dose response (AID 1347060); settings: CellTiter-Glo ATP luminescence;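 for AC50: cells exposed to compound for 48 hours before viability readout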
# [2] = viability loss in pontine glioma line – cell-based, SU-DIPG-XIII, MIPE5.0, CellTiter-Glo, qHTS, dose response (AID 1347064; cut-off not given, nearly all actives have AC50 up to about 23 µM;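 for AC50: cells exposed to compound for 48 hours before the viability read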); settings: CellTiter-Glo ATP luminescence
# [3] = viability loss in pontine glioma line – cell-based, SU-DIPG-XXV, MIPE5.0, CellTiter-Glo, qHTS, dose response (AID 1347065); settings: CellTiter-Glo ATP luminescence;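 note: cells exposed to compound for 48 hours before ATP readout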
# [4] = JHH-DIPG-1 glioma cell viability, MIPE5.0 library, CellTiter-Glo luminescence, qHTS (AID 1347067); settings: JHH-DIPG-1 glioma viability, CellTiter-Glo ATP luminescence;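 note: cells exposed to compound for 48 hours before readout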
# [5] = growth inhibition of DIPG cells – cell-based, MIPE5.0 library, qHTS (AID 1347068; cut-off not given, nearly all actives have IC50 up to about 30 µM;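 for IC50: cells exposed to compound for 48 hours before viability readout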); settings: SU-DIPG-XXV viability
# [6] = viability loss in pontine glioma line – cell-based, SU-DIPG-IV, MIPE4.0, CellTiter-Glo, qHTS, dose response (AID 1347063; cut-off not given, nearly all actives have AC50 up to about 30 µM;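 note: compound exposure lasted 48 hours before the viability readout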); settings: CellTiter-Glo ATP luminescence
# [7] = growth inhibition of DIPG cells – cell-based, MIPE4.0 library, CellTiter-Glo luminescence, qHTS (AID 1347066; cut-off not given, nearly all actives have AC50 up to about 30 µM;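 note: cells exposed to compound for 48 hours before readout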); settings: SU-DIPG-VI viability, CellTiter-Glo ATP luminescence
# [8] = viability loss with induced miR-34 in A549 – imaging, A549 dox-inducible miR-34, nuclei and caspase counts, primary screen (AID 1347080;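 active = compounds whose cell count with miR-34 switched on is under 0.7 times the count with it off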); settings: A549 miR-34 inducible, Hoechst nuclei count, 48 h
# [9] = MELAS cybrid and Rieske KO viability enhancers – cell-based, MELAS cybrids, Rieske KO mouse fibroblasts, CellTiter-Glo, primary screen (AID 1508586;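 active = mean z-score across replicates of 1.96 or higher in either the MELAS or the Rieske mutant cell line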;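 note: z relative to plate mean and SD of compound and empty wells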); settings: low glucose
# [10] = viability loss in pontine glioma line – cell-based, JHH-DIPG-1, MIPE4.0, CellTiter-Glo, qHTS, dose response (AID 1347062; cut-off not given, nearly all actives have AC50 up to about 27 µM); settings: JHH-DIPG-1 viability, CellTiter-Glo ATP luminescence
# [11] = compounds altering HSF1 focus formation in cells – imaging, Selleck Cancer Library (AID 1347162; in the data active = plate-normalised HSF1 focus index below about 0.46); settings: human cells, HSF1 nuclear foci imaging, at 10 µM; SSMD: measured here: HSF1 foci SSMD mean; cell count: measured here: cell number; plate-normalised HSF1 focus index: stronger effect = lower value
# [12] = P. berghei load reduction in hepatocytes – cell-based, HepG2, luciferase luminescence, HepG2 viability, primary screen (AID 624349; in the data active = parasite load remaining mostly below about 12%, no sharp cut-off; inactive = mostly above about 10%;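 note: 100% = mean of DMSO negative control wells on the same plate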); settings: P. berghei liver stage in HepG2, luciferase luminescence, concentration not given here; parasite load remaining: stronger effect = lower value; viability: measured here: HepG2 viability without parasites
# [13] = signal quenchers or enhancers, Cy5 substrate/SSB – biochemical, NIH Clinical Collection, E. coli SSB, artefact control for HCV NS3 helicase inhibitor project (AID 743268; call rule not given here); settings: Cy5-oligo bound E. coli SSB, fluorescence interference
# [14] = tested on: Hepatitis C virus NS3 helicase; assay: blockers of NS3h binding to DNA – biochemical, fluorescence polarization, NIH Clinical Collection, primary screen (AID 743270; call rule not given here); settings: NS3 helicase binding to Cy5-dT15 DNA, stronger effect = higher value, concentration not given here
# [15] = target: Single-stranded DNA-binding protein (Escherichia coli (strain K12)) (UniProt P0AGE0); assay: SSB-ssDNA binding inhibitors – biochemical, fluorescence polarization, NIH Clinical Collection, counter-screen for HCV NS3 helicase inhibitor project (AID 743271; in the data active = inhibition above about 28%); settings: E. coli SSB-DNA binding, stronger effect = higher value, concentration not given here
# [16] = compounds distorting NS3 helicase fluorescence signal – biochemical, NIH Clinical Collection, artefact control for HCV NS3 helicase inhibitor project (AID 743272; call rule not given here;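 note: HCV NS3 helicase with a Cy5 labelled single stranded DNA probe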); settings: fluorescence interference counterscreen, HCV NS3 helicase assay; stronger effect = lower value
# [17] = galactose survival enhancers in mitochondrial complex I cybrids – cell-based, galactose medium, ATP luminescence, primary screen (AID 1645843;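 active = z-score of at least 1.8 in each of two replicates, scored against plate mean and spread of sample wells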;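 note: positive z means more ATP and so rescue of galactose-driven cybrid death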); settings: complex I mutant cybrid cells, 72 h, stronger effect = higher value
# [18] = stronger effect = lower value, cell number ratio, induced over uninduced
# [19] = measured here: relative caspase fold change +Dox/-Dox
# [20] = measured here: total cells with miR-34 induction, stronger effect = lower value
# [21] = measured here: total cells without miR-34 induction
# [22] = MELAS cybrid survival, CellTiter-Glo 48 h, stronger effect = higher value
# [23] = Rieske KO mouse fibroblast survival, CellTiter-Glo 72 h
smiles,measurement,setting,value
C[C@H]1[C@H](O)[C@@H](C)/C=C/C=C/CC/C=C/C=C/C=C/C=C/[C@H](O[C@@H]2O[C@H](C)[C@@H](O)[C@H](N)[C@@H]2O)C[C@@H]2O[C@](O)(C[C@@H](O)[C@H](O)CC[C@@H](O)C[C@@H](O)C[C@@H](O)CC(=O)O[C@H]1C)C[C@H](O)[C@H]2C(=O)O,outcome,[1],inactive
same,outcome,[2],inactive
same,outcome,[3],inactive
same,outcome,[4],inactive
same,outcome,[5],inactive
CC(=O)OC[C@H]1O[C@@H]([S-])[C@H](OC(C)=O)[C@@H](OC(C)=O)[C@@H]1OC(C)=O.CC[PH+](CC)CC.[Au],AC50,[1],1.05 µM (active)
same,AC50,[2],1.66 µM (active)
same,AC50,[3],1.18 µM (active)
same,AC50,[4],1.32 µM (active)
same,IC50,[5],2.63 µM (active)
CC1(C)CC[C@]2(NC(=O)C(C)(F)F)CC[C@]3(C)[C@H](C(=O)C=C4[C@@]5(C)C=C(C#N)C(=O)C(C)(C)[C@@H]5CC[C@]43C)[C@@H]2C1,AC50,[1],7.42 µM (active)
same,AC50,[2],10.5 µM (active)
same,AC50,[3],9.34 µM (active)
same,AC50,[4],7.42 µM (active)
same,IC50,[5],11.8 µM (active)
CN1[C@@H]2CC(O)C[C@H]1[C@@H]1O[C@@H]12 (stereo partly drawn),outcome,[1],inactive
same,AC50,[6],16.6 µM (active)
same,outcome,[2],inactive
same,outcome,[3],inactive
same,AC50,[7],16.6 µM (active)
same,outcome,[4],inactive
same,outcome,[5],inactive
same,fold change,[8]; [18],0.909 (inactive) and 0.934 (inactive)
same,fold change,[8]; [19],0.912 and 0.808
same,cell count,[8]; [20],8400 and 9480
same,cell count,[8]; [21],9240 and 10200
same,z-score,[9]; [22],-0.234 (inactive) and -0.344 (inactive)
same,z-score,[9]; [23],-0.606 and 0.658
CC(N[C@H]1C[C@@H]1c1ccccc1)c1ccc2c(c1)OCCO2 (stereo partly drawn),outcome,[1],inactive
same,outcome,[10],inactive
same,outcome,[2],inactive
same,outcome,[3],inactive
same,outcome,[4],inactive
same,outcome,[5],inactive
Cn1c(/C=C/CO)c(CO)c2c1C(=O)C=C(N1CC1)C2=O,outcome,[1],inactive
same,outcome,[3],inactive
same,outcome,[5],inactive
CN[C@@H]1C[C@H]2O[C@@](C)([C@@H]1OC)n1c3ccccc3c3c4c(c5c6ccccc6n2c5c31)C(=O)NC4,AC50,[1],0.118 µM (active)
same,AC50,[2],0.263 µM (active)
same,AC50,[3],0.209 µM (active)
same,AC50,[4],0.209 µM (active)
same,IC50,[5],0.833 µM (active)
same,fold change,[8]; [18],1.19 (inactive)
same,fold change,[8]; [19],0.478
same,cell count,[8]; [20],874
same,cell count,[8]; [21],732
CC1=C2C[C@H]3[C@@H](CC=C4C[C@@H](O)CC[C@@]43C)[C@@H]2CC[C@]12O[C@@H]1C[C@H](C)CN[C@H]1[C@H]2C,outcome,[1],inactive
same,outcome,[10],inactive
same,outcome,[6],inactive
same,outcome,[2],inactive
same,outcome,[3],inactive
same,outcome,[7],inactive
same,outcome,[4],inactive
same,outcome,[5],inactive
same,fold change,[8]; stronger effect = lower value,0.912 (inactive)
same,fold change,[8]; [19],0.801
same,cell count,[8]; [20],4470
same,cell count,[8]; [21],4900
same,SSMD,[11],2.32
same,cell count,[11],7300
same,plate-normalised HSF1 focus index,[11],1.08 (inactive)
COc1ccc(N(C(=O)Oc2c(C)cccc2C)c2ccnc(Nc3ccc(N4CCN(C)CC4)cc3)n2)c(OC)c1,AC50,[1],10.5 µM (active)
same,AC50,[2],14.8 µM (active)
same,AC50,[3],10.5 µM (active)
same,outcome,[7],inactive
same,AC50,[4],16.6 µM (active)
same,IC50,[5],20.9 µM (active)
same,fold change,[8]; [18],0.826 (inactive)
same,fold change,[8]; [19],0.474
same,cell count,[8]; [20],5990
same,cell count,[8]; [21],7250
same,z-score,[9]; [22],0.0994 (inactive)
same,z-score,[9]; [23],-1.32
C[C@]12Cc3cn[nH]c3C[C@@H]1CC[C@@H]1[C@@H]2CC[C@@]2(C)[C@H]1CC[C@]2(C)O,parasite load remaining,[12],50.6% (inactive) and 13.2% (inactive)
same,viability,[12],69.5% and 91.5%
same,fluorescence ratio,[13],0.94 (inactive)
same,inhibition,[14],-1.97% (inactive)
same,inhibition,[15],-2.76% (inactive)
same,fluorescence ratio,[16],0.96 (inactive)
same,outcome,[1],inactive
same,outcome,[6],inactive
same,outcome,[2],inactive
same,outcome,[3],inactive
same,outcome,[7],inactive
same,outcome,[4],inactive
same,outcome,[5],inactive
same,fold change,[8]; stronger effect = lower value,0.887 (inactive)
same,fold change,[8]; [19],2.02
same,cell count,[8]; [20],8690
same,cell count,[8]; [21],9800
same,z-score,[9]; [22],0.697 (inactive) and -0.417 (inactive)
same,z-score,[9]; [23],-0.0861 and -1.23
same,z-score,[17],-0.265 (inactive)
